Sampled rows, rich in hits. Any-hit rate of the full collection: about 2.4%.
Platelet DG rel: inhibitors of platelet dense granule secretion, primary screen, cell-based, MLPCN, human platelets; human platelet-rich plasma, SFLLRN dense granule ATP release, luminescence; hit rate 0.22% among 300,000; inhibition, %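 (compounds screened at 7.5 µM in platelet-rich plasma)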;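 active = mean replicate score, as percent of positive control, at or above 50; inconclusive = mean below 50 but at least one replicate at or above 50; inactive = mean and every replicate below 50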
SENP8 block-1: SENP8 protease inhibitors, primary screen, biochemical, luminescence | Sentrin-specific protease 8 (Homo sapiens), Q96LD8 | purified SENP8, Z-RLRGG-aminoluciferin cleavage | inhibition, % at 10 µM | hit rate 1.2% among 330,000 | AID 2540, 2010; in the data active = inhibition above about 50%
Target sequence (Q96LD8 whole entry, looked up): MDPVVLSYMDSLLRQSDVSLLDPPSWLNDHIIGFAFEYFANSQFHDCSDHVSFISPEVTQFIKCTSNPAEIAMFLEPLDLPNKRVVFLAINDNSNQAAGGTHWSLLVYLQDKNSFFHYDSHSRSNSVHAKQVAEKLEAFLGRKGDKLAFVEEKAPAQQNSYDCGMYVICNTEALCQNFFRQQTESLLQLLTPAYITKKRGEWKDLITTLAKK
SENP7 inh: SENP7 protease inhibitors, primary screen, biochemical, luminescence, uHTS. Sentrin-specific protease 7 (Homo sapiens), Q9BQF6. recombinant SENP7, Z-RLRGG-aminoluciferin luminescence, 40 min. inhibition, % at 5 µM. hit rate 1.5% among 330,000;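 active = inhibition above about 50% at the single test dose, limit read from the data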;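 note: plate controls were DMSO with enzyme for no effect and no enzyme buffer wells for full effect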
Target sequence (Q9BQF6 706-1050 limits assumed): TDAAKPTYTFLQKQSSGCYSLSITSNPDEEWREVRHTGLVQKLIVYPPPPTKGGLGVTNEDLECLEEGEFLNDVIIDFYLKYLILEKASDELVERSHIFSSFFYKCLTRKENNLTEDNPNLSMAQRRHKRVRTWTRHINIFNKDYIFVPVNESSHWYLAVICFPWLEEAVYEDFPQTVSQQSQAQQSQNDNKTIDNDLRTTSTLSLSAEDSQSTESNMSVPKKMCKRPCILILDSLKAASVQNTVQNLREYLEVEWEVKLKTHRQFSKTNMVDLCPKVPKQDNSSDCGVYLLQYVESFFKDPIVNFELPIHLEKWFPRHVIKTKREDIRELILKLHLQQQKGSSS
SENP6 inh: SENP6 protease inhibitors, primary screen, biochemical, luminescence, uHTS | AID 2599, 2010 | Recombinant SENP6 catalytic domain, aminoluciferin luminescence | hit rate 1.8% among 330,000 | inhibition, % at 10 µM | Sentrin-specific protease 6 (Homo sapiens), Q9GZR1;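 active = inhibition above about 50% at the single tested dose, limit read from the data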;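 note: plate controls were DMSO wells with enzyme for no effect and DMSO wells lacking enzyme for full effect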
SENP8 block-2: human SENP8 protease inhibitors, primary screen, biochemical, fluorescence, Nedd8 protein substrate, uHTS. Sentrin-specific protease 8 (Homo sapiens), Q96LD8. recombinant SENP8. hit rate 0.64% among 360,000. inhibition, % at 20 µM; in the data active = inhibition mostly above about 40%, no sharp cut-off; inactive = mostly below about 27%
SENP8 confirm: SENP8 protease inhibitors, retest, confirmation, biochemical, luminescence, single concentration; shares compounds with SENP7 inh; Recombinant SENP8, Z-RLRGG-aminoluciferin luminescence, 60 min; inhibition, % at 12.5 µM; hit rate 40% among 6,200;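 active = mean inhibition across replicates above about 50%, limit read from the data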
SENP6 conf: SENP6 protease inhibitors, confirmation, biochemical, luminescence, single concentration | shares compounds with SENP7 inh | recombinant SENP6, Z-RLRGG-aminoluciferin luminescence | inhibition, % at 12.5 µM | hit rate 58% among 6,200
SENP7 confirm: SENP7 protease inhibitors, retest, confirmation, biochemical, luminescence, single concentration. AID 488917, 2010. shares compounds with SENP7 inh. recombinant SENP7, Z-RLRGG-aminoluciferin luminescence, 40 min. inhibition, % at 12.5 µM. hit rate 69% among 6,200
Casp3 select: caspase-3 protease inhibitors, confirmation, selectivity assay for SENP inhibitor project, biochemical, single concentration | shares compounds with SENP7 inh | purified caspase-3, Z-DEVD-aminoluciferin luminescence, 60 min | hit rate 60% among 6,200 | inhibition, % at 12.5 µM;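 active = mean inhibition above about 50%, limit read from the data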;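 note: plate controls were enzyme with DMSO for no effect and wells without caspase-3 for full effect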
Target sequence (P42574 28-227 limits assumed): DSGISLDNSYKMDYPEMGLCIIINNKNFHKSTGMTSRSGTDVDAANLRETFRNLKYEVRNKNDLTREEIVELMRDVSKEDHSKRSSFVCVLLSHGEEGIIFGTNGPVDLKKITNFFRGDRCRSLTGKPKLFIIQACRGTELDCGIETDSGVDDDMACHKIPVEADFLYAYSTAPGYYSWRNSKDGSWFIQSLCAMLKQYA
SENP luc ctr: interferes with luciferase luminescence in SENP counter-screen. shares compounds with SENP7 inh. Pre-incubated SENP8/Z-RLRGG-aminoluciferin, luciferase luminescence interference. inhibition, % at 12.5 µM. hit rate 39% among 6,200;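 active = mean inhibition above about 50% when retested at one dose, limit read from the data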;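 note: plate controls were DMSO wells with completed reaction for no effect and substrate without enzyme for full effect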
The depositor's hits bear a star; ? = inconclusive; / = not tested or not shown.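 Rule for the calls, unless noted: active = mean inhibition above about 50% in the one-dose retest (limit read from the data); inactive = the rest.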

SMILES | Platelet DG rel | SENP8 block-1 | SENP7 inh | SENP6 inh | SENP8 block-2 | SENP8 confirm | SENP6 conf | SENP7 confirm | Casp3 select | SENP luc ctr
CCn1nccc1C(=O)Nc1ccc(C(=O)OC(C)C)cc1 | 3.7 | 67.4* | 76.2* | 76.9* | 7.4 | 8.5 | 68.3* | 88.0* | 66.6* | 59.2*
COC(=O)[C@H](Cc1ccccc1)NC(=O)C1(OC(C)=O)CC(OC(C)=O)C(OC(C)=O)C(OC(C)=O)C1 (some centres not stated) | 0.3 | -5.1 | -6.7 | -8.6 | 2.8 | / | / | / | / | /
O=C(Nc1nc2ccccc2[nH]1)c1ccccc1 | 49.3 | 89.7* | 92.6* | 95.5* | 1.3 | 82.5* | 91.3* | 100.3* | 96.1* | 31.5
O=C(Nc1scc(-c2ccccc2)c1C(=O)O)c1ccccc1F | -4.1 | 68.0* | 15.2 | 74.7* | -45.3 | 82.2* | 78.7* | 90.2* | 85.1* | 79.8*
CC1(c2nnnn2-c2ccc3c(c2)OCCO3)CCC(=O)N1Cc1cccc(C(F)(F)F)c1 (configuration not stated) | / | / | / | / | 14.5 | / | / | / | / | /
Cc1cccc(-c2nnc(-c3ccccc3)o2)c1 | 1.4 | 74.2* | 86.0* | 88.0* | 5.0 | 4.2 | 85.8* | 97.8* | 82.2* | 66.4*
O=C(c1ccccc1)c1ccc(Cn2cc(-c3ccccc3)nn2)cc1 | -2.0 | 57.8* | 51.7* | 61.3* | 13.2 | 51.5* | 64.9* | 83.0* | 31.2 | 16.9
CC(OC(=O)CCN=C1NS(=O)(=O)c2ccccc21)C(=O)c1ccccc1 (configuration not stated) | 4.7 | -7.4 | 0.9 | 1.8 | 8.2 | / | / | / | / | /
C[C@H](CO)N1C[C@H](C)[C@@H](CN(C)S(=O)(=O)c2cccs2)Oc2c(NS(=O)(=O)c3ccccc3)cccc2C1=O | / | -0.1 | 2.2 | 1.8 | 6.8 | / | / | / | / | /
Cc1cc(C)n(-c2ccc(C(=O)Nc3nc4ccccc4s3)cc2)n1 | -1.7 | -8.0 | 29.3 | 21.7 | -299.9 | / | / | / | / | /
O=C1CNC(=S)N1c1nc(-c2ccccc2)cs1 | 4.8 | 88.2* | 87.8* | 96.1* | 18.3 | -4.3 | 5.5 | 2.5 | 14.0 | 7.1
c1ccc(-n2cc(CN3CCC(N4CCOCC4)CC3)c(-c3ccc4c(c3)OCO4)n2)cc1 | 2.2 | -4.1 | 3.1 | -19.5 | -28.6 | / | / | / | / | /
CC(C)Nc1ccc(Cl)cc1[N+](=O)[O-] | -7.4 | 0.8 | 6.2 | 2.7 | / | / | / | / | / | /
C(=N\Nc1nc2ccccc2[nH]1)/c1ccc2c(c1)OCCO2 | 4.2 | 34.2 | 49.9 | 45.8 | -301.3 | / | / | / | / | /
Cc1c(C)n2c(SCC(=O)N3CCCCCC3)nnc2[nH]c1=O | 16.3 | -4.4 | -5.0 | 0.5 | 4.7 | / | / | / | / | /
O=C(CN1CCN(S(=O)(=O)/C=C/c2ccccc2)CC1)NCC(F)(F)F | 3.7 | 4.9 | 3.2 | 5.2 | 18.1 | / | / | / | / | /
COc1ccc(C(=O)Oc2ccc(/C=N/O)cc2)cc1 | 2.7 | 52.9* | 61.0* | 78.7* | 29.2 | 66.9* | 66.8* | 90.1* | 73.2* | 33.3
CCNC(=O)C1CCCN(Cc2ccc3ccccc3c2Br)CC1 (configuration not stated) | / | / | / | / | 16.4 | / | / | / | / | /
CC(=O)Nc1ccc(Oc2ccc([N+](=O)[O-])cc2Cl)cc1 | 1.2 | -13.9 | 0.5 | -0.2 | 10.6 | / | / | / | / | /
O=C1C(Nc2ccccc2)=CC(c2ccc(O)cc2)N1c1ccccc1 (configuration not stated) | -3.2 | 5.4 | 2.7 | 57.8* | -452.5 | 9.2 | 5.1 | -3.4 | 4.0 | 1.6
CCOc1ccc(S(=O)(=O)NCCCn2ccnc2)cc1 | 6.1 | -0.2 | -4.3 | 2.8 | 16.8 | / | / | / | / | /
O=c1c2c(nc3cc(-c4ccccc4)[nH]n13)CCS2 | 0.0 | 68.9* | 11.5 | 78.1* | 14.3 | -23.2 | -11.5 | 6.4 | 11.7 | -2.9
COc1ccc(-n2ncc3c(N(C)C4CCCCC4)ncnc32)cc1 | 1.3 | 43.1 | 46.5 | 48.0 | -166.1 | / | / | / | / | /
CC(=O)N1CCn2c3c(c4cc(C)ccc42)CCCC31 (configuration not stated) | -8.9 | 3.1 | -1.4 | -13.9 | -56.5 | / | / | / | / | /
O=C(O)c1cccc(N/N=C/c2cccs2)c1 | 11.4 | 96.8* | 99.9* | 99.7* | -10.3 | 99.6* | 100.3* | 103.8* | 97.6* | 99.1*
SMILES | Platelet DG rel | SENP8 block-1 | SENP7 inh | SENP6 inh | SENP8 block-2 | SENP8 confirm | SENP6 conf | SENP7 confirm | Casp3 select | SENP luc ctr
COc1ccc(NCc2nc3ccccc3n2C)cc1 | 13.0 | 33.3 | 45.4 | 68.1* | 12.4 | 65.2* | 63.5* | 84.7* | 86.6* | 70.5*
CCn1c(COc2ccccc2OC)nc2ccccc21 | -3.3 | -10.9 | -3.2 | 8.8 | 7.9 | / | / | / | / | /
CCOc1ccc(C(=O)Nc2ccccc2C(=O)O)cc1 | 2.2 | 30.7 | 15.7 | 60.7* | 8.4 | 76.7* | 72.2* | 93.5* | 85.2* | 78.5*
CCOC1=C2[C@@H](CN(S(=O)(=O)c3ccc(C)cc3)[C@H]2c2cccc3ccccc23)[C@H]2C(=O)N(C3CCCCC3)C(=O)[C@H]2C1 | / | / | / | / | 11.7 | / | / | / | / | /
N/C(=N\OC(=O)/C=C/c1ccccc1Cl)c1cccnc1 | 9.3 | 27.0 | 51.7* | 48.6 | 23.9 | 8.8 | 5.4 | 20.4 | 9.7 | 36.2
C/C(=N\NC(=O)c1cccc2ccccc12)c1cccs1 | 4.5 | 1.5 | -0.1 | -7.5 | 10.1 | / | / | / | / | /
CCC(NC(=O)c1ccncc1)c1ccccc1 (configuration not stated) | -1.2 | 2.0 | 0.2 | -7.9 | 5.1 | / | / | / | / | /
COc1ccc(N/C=C\C(=O)c2ccc3c(c2)OCO3)cc1 | 15.0 | 51.2* | 78.5* | 75.6* | -146.8 | 15.3 | 43.8 | 64.9* | 54.5* | 21.9
Cc1nc(-c2ccc([N+](=O)[O-])cc2)sc1C(=O)O | 11.5 | 92.1* | 97.0* | 90.8* | -6.9 | 11.0 | 6.9 | 101.3* | 96.9* | 93.2*
CCOC(=O)c1cc(CC)sc1/N=C/C1=C(O)CC(C)(C)CC1=O | -16.6 | -14.9 | -2.8 | -20.4 | -46.6 | / | / | / | / | /
Cc1ccccc1C(=O)Nc1scc(-c2ccc(Br)cc2)c1C(=O)O | -26.2 | 75.0* | 1.4 | 86.3* | -46.9 | 2.2 | 53.1* | 11.6 | 52.3* | 4.3
COc1ccc2c(c1)Cc1sc(NC(=O)c3cccs3)nc1-2 | 14.6 | 96.1* | 94.3* | 91.8* | 14.7 | 67.3* | 75.0* | 99.3* | 77.3* | 29.1
C/C(=N\NC(=O)c1ccccc1O)c1cccs1 | -4.7 | 18.2 | 60.7* | 0.8 | -35.6 | 50.4* | 45.1 | 77.6* | 85.1* | 57.5*
CC12CCC(=O)N1C(C(=O)NCCN1C(=O)S/C(=C\c3ccc(F)cc3)C1=O)CS2 (configuration not stated) | -5.1 | -7.2 | -0.4 | -1.3 | 7.4 | / | / | / | / | /
